Laboratory results taken from PubChem BioAssay (NCATS).
A number with no mark means an inactive call. Calls of active or inactive are those of the source. Calls follow the shape of the dose curve; as a rule, active = well fitted inhibition curve with a large enough effect; inconclusive = small, poorly fitted or top-dose-only effect; inactive = flat fitted curve, though single readings scatter.

The molecules below were run against Luciferin 4-monooxygenase (Photinus pyralis) (UniProt P08659) (assay: Primary firefly luciferase (FLuc) qHTS assay for identification of artifact compounds. (AID 1845220; also: nearly all actives have a fitted effect of over 60% in size;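 as to activity change, negative = inhibition: plate controls were DMSO vehicle for no effect and no enzyme for full effect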)). Details: purified firefly luciferase, luminescence, 5 min; series mostly up to 54.1 µM; activity change, negative = inhibition: at the top concentration.
In short: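 Compounds sat 15 min at room temperature with 10 uM luciferin and 10 uM ATP (pH 7.6 Tris acetate). Firefly luciferase (10 nM final) was then added, and luminescence was read 5 min later. Data normalized to no-enzyme and DMSO controls were Hill-fitted.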

| SMILES | outcome | activity change, negative = inhibition |
| --- | --- | --- |
| Cn1ncnc1COc1nn2c(-c3c(F)cccc3F)nnc2cc1C1CCC1 | inactive | – |
| CC(C)[C@@H](CN1CC[C@@](C)(c2cccc(O)c2)[C@@H](C)C1)NC(=O)[C@H]1Cc2ccc(O)cc2CN1 | inactive | – |
| COC(=O)C12C(=O)C(C)(O)C(=O)C1(C)C(C)=CC1C34CCC(OC3=O)C(C)(CO)C4CCC12C (centres undefined) | – | 3.71% [at 25.7 µM] |
| C=C(C)[C@H]1O[C@H]2CC[C@@]3(C)[C@@](O)(CC[C@H]4[C@@H]5OC(C)(C)[C@H]6C[C@@H]7C(=C)Cc8c(Cl)cc9[nH]c(c5c9c8[C@@]76O)[C@@]43C)[C@]23O[C@@H]3[C@H]1O | inactive [at 25.7 µM] | – |
| C=C[C@H]1CN2CC[C@H]1C[C@@H]2[C@@H](O)c1ccnc2ccccc12 | – | -9.08% |
| Clc1ccc(OCC2=NCCN2)cc1Cl | – | 0.126% |
| CC(C)(C)c1cc(C(C)(C)C)c2c(c1)C(O)(C(F)(F)F)C(=O)O2 (centres undefined) | inactive | – |
| CCOc1ccccc1-n1c(C(C)N2CCN(C(=O)COc3ccc(Cl)cc3)CC2)nc2ccccc2c1=O (centres undefined) | inactive | – |
| CC[C@H]1CN2CC[C@H]1C[C@H]2[C@H](O)c1ccnc2ccc(OC)cc12 | – | 0.0031% |
| COC1CC(OC2CCC3(C=O)C(CCC4C3CCC3(C)C(C5=CC(=O)OC5)CCC43O)C2)OC(C)C1OC1OC(CO)C(O)C(O)C1O (centres undefined) | – | 1.07% [at 25.7 µM] |
| CC(=O)OC1CC(O)C2(C)C(CC(OC(C)=O)C3(C)C2CCC2(C)C(c4ccoc4)C(=O)C4OC423)C1(C)C (centres undefined) | – | 3.41% [at 25.7 µM] |
| CC1=C2C[C@H]3[C@@H](CC=C4C[C@@H](O)CC[C@@]43C)[C@@H]2CC[C@]12O[C@@H]1C[C@H](C)CN[C@H]1[C@H]2C | inactive | – |
| CCN1C[C@]2(OC(=O)c3ccccc3NC(C)=O)CC[C@H](OC)[C@@]34[C@@H]2C[C@@H]([C@@H]13)[C@@]1(O)C[C@H](OC)[C@H]2C[C@@H]4[C@]1(O)[C@H]2OC | inactive | – |
| C[C@H](NC(=O)Cc1cc(F)cc(F)c1)C(=O)N[C@@H]1N=C(c2ccccc2)c2ccccc2N(C)C1=O | – | -8.98% |
| OC1(c2ccc(Cl)cc2)c2ccccc2C2=NCCN21 (centres undefined) | inactive | – |
| CCCN1CCO[C@H]2c3cc(O)ccc3OC[C@@H]21 | inactive | – |
| CCCCCOc1cc2c(cc1-c1cc(/C=C/C(=O)O)ccc1O)C(C)(C)CCC2(C)C | inactive | – |
| C/C=C(\C)C(=O)OC1CC2C(CC=C3CC(OC4CC(OC)C(OC5CC(OC)C(OC6OC(C)C(OC7OC(CO)C(O)C(O)C7O)C(OC)C6O)C(C)O5)C(C)O4)CCC32C)C2(O)CCC(C(C)=O)C12C (centres undefined) | inactive [at 11.6 µM] | – |
| CN[C@H]1[C@H](O)[C@H](O[C@@H]2[C@@H](O)[C@H](O[C@H]3O[C@H]([C@H](C)O)[C@@H](O)[C@H](O)[C@H]3N)[C@@H](N)C[C@H]2N)OC[C@@]1(C)O | – | -0.274% |
